The source made the active and inactive calls. How the source made its calls: active means hit-call score of the fitted dose curve at least 0.9, where 1 is the maximum; inactive means score below 0.9.
What follows are compounds tested on CYP2C8 (gene 1558) (assay: LTEA_HepaRG_CYP2C8: Life Technologies and Expression Analysis (LTEA) Assay for CYP2C8 using HepaRG (AID 2283483)). Details: mRNA level, 48 h; actives raise or lower the signal.
Outline: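 Differentiated human HepaRG cells were exposed for 48 h in serum-free induction medium to eight half-log concentrations up to 100 uM in 0.5% DMSO, in duplicate. CYP2C8 mRNA was measured by TaqMan qRT-PCR, normalized to ACTB, GAPDH and POLR2A, and fitted bidirectionally against DMSO.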

| Structure (SMILES) | AC50 | outcome |
| --- | --- | --- |
| Cc1nccn1-c1ccc(Sc2cccc(C3(C(N)=O)CCOCC3)c2)cc1 | 12.6 µM (active) | – |
| OC[C@H]1O[C@@](CO)(O[C@H]2O[C@H](CO)[C@@H](O)[C@H](O)[C@H]2O)[C@@H](O)[C@@H]1O | – | inactive |
| Nc1ccn([C@@H]2O[C@H](CO)[C@@H](O)[C@@H]2O)c(=O)n1 | – | inactive |
| OCCOCCOCCO | – | inactive |
| CCCOc1ccc(S(=O)(=O)N2CCN(CC)CC2)cc1-c1nc2c(CC)n(Cc3ccccn3)nc2c(=O)[nH]1 | 3.5 µM (active) | – |
| Cc1nc(-c2ccccn2)ncc1C(=O)Nn1cc(C)c2cc(F)ccc21 | – | inactive |
| NC(=O)N(O)[C@@H]1COc2cc(OCc3ccccc3)ccc21 | – | inactive |
| CNC(C)=O | – | inactive |
| O=C(O)c1cccc(C[C@@H]2COc3ccc(OCc4nc5cc(F)ccc5s4)cc3[C@@H]2O)c1 | 84.2 µM (active) | – |
| CCCC(CCC)C(=O)O | – | inactive |
| COc1cc(C(C)C)c2c(c1)S(=O)(=O)N(COc1cc(=O)n3cccc(OCCN4CCCCC4)c3n1)C2=O | 19.9 µM (active) | – |
| CCCCN1C(=O)[C@@H]([C@H](O)C2CCCCC2)NC(=O)C12CCN(Cc1ccc(Oc3ccc(C(=O)O)cc3)cc1)CC2 | 3.24 µM (active) | – |

The compounds below were run on CYP2C9 (gene 1559) (assay: LTEA_HepaRG_CYP2C9: Life Technologies and Expression Analysis (LTEA) Assay for CYP2C9 using HepaRG (AID 2283484)). Details: mRNA level, 48 h; actives raise or lower the signal.
Outline: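 Differentiated human HepaRG cells were exposed 48 h in serum-free induction medium to eight half-log concentrations up to 100 uM in 0.5% DMSO. CYP2C9 mRNA was measured by qRT-PCR, normalized to ACTB, GAPDH and POLR2A, and fitted bidirectionally against DMSO.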

| Structure (SMILES) | outcome | AC50 |
| --- | --- | --- |
| C[C@]12C=CC(=O)C=C1CC[C@H]1[C@@H]3C[C@@H](O)[C@](O)(C(=O)CO)[C@@]3(C)C[C@H](O)[C@@]12F | inactive | – |
| O=C(O)c1ccc2c(c1)nc(C(=O)NC1CCN(C3CC3)CC1)n2Cc1cc(-c2ccc(Cl)s2)on1 | inactive | – |
| O=S1(=O)CCCO1 | inactive | – |
| CC(C)c1nnc2ccc(-c3ocnc3-c3cc(F)ccc3F)cn12 | – | 71.7 µM (active) |
| CCCCCOC(C)=O | inactive | – |
| NC(N)=O | inactive | – |
| OCC(CO)(CO)CO | inactive | – |
| CC[C@H](C)C(=O)O[C@H]1C[C@H](O)C=C2C=C[C@H](C)[C@H](CC[C@@H](O)C[C@@H](O)CC(=O)O)[C@H]21 | inactive | – |
| O=C(NO)C1(NS(=O)(=O)c2ccc(Oc3ccc(F)cc3)cc2)CCOCC1 | inactive | – |
| CCCc1ccccc1 | inactive | – |
| CC(C)CC(C)O (centres undefined) | inactive | – |
| CCCCC(CC)C(=O)OCCOCCOCCOC(=O)C(CC)CCCC (centres undefined) | inactive | – |
| CCCCCCCCCCCCCCCCOS(=O)(=O)O | inactive | – |
| C[C@@H](Oc1ccc(CNC(=O)c2cccnc2Oc2ccc3c(c2)OCO3)c(F)c1)C(=O)O | inactive | – |
| Cn1cc[nH]c1=S | inactive | – |
| CCCCCCCC/C=C\CCCCCCCC(=O)OC[C@@H](O)[C@H]1OC[C@H](O)[C@H]1O | inactive | – |
| c1ccc2c(c1)-c1cccc3c1c-2cc1ccccc13 | – | 18.1 µM (active) |
| COc1cc2c(c(OC)c1OC)-c1ccc(OC)c(=O)cc1[C@@H](NC(C)=O)CC2 | – | 0.0777 µM (active) |
| Cc1nccn1-c1ccc(Sc2cccc(C3(C(N)=O)CCOCC3)c2)cc1 | – | 12.2 µM (active) |
| OC[C@H]1O[C@@](CO)(O[C@H]2O[C@H](CO)[C@@H](O)[C@H](O)[C@H]2O)[C@@H](O)[C@@H]1O | inactive | – |
| Nc1ccn([C@@H]2O[C@H](CO)[C@@H](O)[C@@H]2O)c(=O)n1 | inactive | – |
| OCCOCCOCCO | inactive | – |
| CCCOc1ccc(S(=O)(=O)N2CCN(CC)CC2)cc1-c1nc2c(CC)n(Cc3ccccn3)nc2c(=O)[nH]1 | inactive | – |
| Cc1nc(-c2ccccn2)ncc1C(=O)Nn1cc(C)c2cc(F)ccc21 | – | 75.6 µM (active) |
| NC(=O)N(O)[C@@H]1COc2cc(OCc3ccccc3)ccc21 | inactive | – |
| CNC(C)=O | inactive | – |
| O=C(O)c1cccc(C[C@@H]2COc3ccc(OCc4nc5cc(F)ccc5s4)cc3[C@@H]2O)c1 | – | 81.6 µM (active) |
| CCCC(CCC)C(=O)O | inactive | – |
| COc1cc(C(C)C)c2c(c1)S(=O)(=O)N(COc1cc(=O)n3cccc(OCCN4CCCCC4)c3n1)C2=O | – | 23.6 µM (active) |
| CCCCN1C(=O)[C@@H]([C@H](O)C2CCCCC2)NC(=O)C12CCN(Cc1ccc(Oc3ccc(C(=O)O)cc3)cc1)CC2 | – | 1.7 µM (active) |

Each compound was assayed on CYP2E1 (gene 1571) (assay: LTEA_HepaRG_CYP2E1: Life Technologies and Expression Analysis (LTEA) Assay for CYP2E1 using HepaRG (AID 2283485)). Details: mRNA level, 48 h; actives raise or lower the signal.
Outline: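 Differentiated HepaRG cells were treated in duplicate for 48 h with chemicals in 0.5% DMSO, from 100 uM downward in half-log dilutions. RNA was then analysed by qRT-PCR for CYP2E1 induction or loss.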

| Structure (SMILES) | outcome | AC50 |
| --- | --- | --- |
| C[C@]12C=CC(=O)C=C1CC[C@H]1[C@@H]3C[C@@H](O)[C@](O)(C(=O)CO)[C@@]3(C)C[C@H](O)[C@@]12F | inactive | – |
| O=C(O)c1ccc2c(c1)nc(C(=O)NC1CCN(C3CC3)CC1)n2Cc1cc(-c2ccc(Cl)s2)on1 | inactive | – |
| O=S1(=O)CCCO1 | inactive | – |
| Cn1c(=O)c2[nH]cnc2n(C)c1=O | inactive | – |
| CC(C)c1nnc2ccc(-c3ocnc3-c3cc(F)ccc3F)cn12 | – | 22.2 µM (active) |
| CCCCCOC(C)=O | inactive | – |
| NC(N)=O | inactive | – |
| OCC(CO)(CO)CO | inactive | – |
| CC[C@H](C)C(=O)O[C@H]1C[C@H](O)C=C2C=C[C@H](C)[C@H](CC[C@@H](O)C[C@@H](O)CC(=O)O)[C@H]21 | – | 50 µM (active) |
| c1ccc2ncccc2c1 | inactive | – |
| O=C(NO)C1(NS(=O)(=O)c2ccc(Oc3ccc(F)cc3)cc2)CCOCC1 | – | 54.4 µM (active) |
| CCCc1ccccc1 | inactive | – |
| CC(C)CC(C)O (centres undefined) | inactive | – |
| CCCCC(CC)C(=O)OCCOCCOCCOC(=O)C(CC)CCCC (centres undefined) | inactive | – |
| CCCCCCCCCCCCCCCCOS(=O)(=O)O | – | 38.5 µM (active) |
| C[C@@H](Oc1ccc(CNC(=O)c2cccnc2Oc2ccc3c(c2)OCO3)c(F)c1)C(=O)O | inactive | – |

| Structure (SMILES) | outcome | AC50 |
| --- | --- | --- |
| Cn1cc[nH]c1=S | inactive | – |
| CCCCCCCC/C=C\CCCCCCCC(=O)OC[C@@H](O)[C@H]1OC[C@H](O)[C@H]1O | inactive | – |
| c1ccc2c(c1)-c1cccc3c1c-2cc1ccccc13 | – | 14.7 µM (active) |
| COc1cc2c(c(OC)c1OC)-c1ccc(OC)c(=O)cc1[C@@H](NC(C)=O)CC2 | – | 0.0817 µM (active) |
| Cc1nccn1-c1ccc(Sc2cccc(C3(C(N)=O)CCOCC3)c2)cc1 | – | 6.52 µM (active) |
| OC[C@H]1O[C@@](CO)(O[C@H]2O[C@H](CO)[C@@H](O)[C@H](O)[C@H]2O)[C@@H](O)[C@@H]1O | inactive | – |
| Nc1ccn([C@@H]2O[C@H](CO)[C@@H](O)[C@@H]2O)c(=O)n1 | inactive | – |
| OCCOCCOCCO | inactive | – |
| CCCOc1ccc(S(=O)(=O)N2CCN(CC)CC2)cc1-c1nc2c(CC)n(Cc3ccccn3)nc2c(=O)[nH]1 | – | 4.54 µM (active) |
| Cc1nc(-c2ccccn2)ncc1C(=O)Nn1cc(C)c2cc(F)ccc21 | – | 24.3 µM (active) |
| NC(=O)N(O)[C@@H]1COc2cc(OCc3ccccc3)ccc21 | – | 50 µM (active) |
| CNC(C)=O | inactive | – |
| O=C(O)c1cccc(C[C@@H]2COc3ccc(OCc4nc5cc(F)ccc5s4)cc3[C@@H]2O)c1 | – | 71.7 µM (active) |
| CCCC(CCC)C(=O)O | inactive | – |
| COc1cc(C(C)C)c2c(c1)S(=O)(=O)N(COc1cc(=O)n3cccc(OCCN4CCCCC4)c3n1)C2=O | – | 17.2 µM (active) |
| CCCCN1C(=O)[C@@H]([C@H](O)C2CCCCC2)NC(=O)C12CCN(Cc1ccc(Oc3ccc(C(=O)O)cc3)cc1)CC2 | – | 3.86 µM (active) |

— PubChem BioAssay (EPA / NIEHS)
